Hit rate of the full screen: of about 63,000 compounds, about 1,100 (1.7%) were called active. This is one part of a sample in which actives are shown more often than they occur. Results with a measured potency or affinity are listed apart. Unmarked numbers belong to inactive results.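 Rule for the calls: active = compounds whose percent cytotoxicity in the single-dose primary screen, scaled between solvent and toxic-drug controls, exceeds 50; inactive = the rest.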

The assay can be described thus: viability loss of HPDE-C7K cells – cell-based, fluorescence, HTS, primary screen (AID 431).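 Note: 0% = DMSO solvent wells and 100% = doxorubicin-treated wells.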 Particulars: HPDE-C7K KRASV12 cells, Alamar Blue viability, 48 h; at 10 µM; stronger effect = higher value. (In general: Resazurin is reduced to fluorescent resorufin, in cell work by metabolically active cells.)
As to `CC1(C(=O)O)CC(C)(C(=O)O)CC(C)(C(=O)O)C1` (stereo not given), the cytotoxicity was -1.4%.

As for `O=C(Nc1ccc(CN2CCCCC2)cc1)c1ccc(Br)o1`, the cytotoxicity is -24.8%. As for `c1ccc(-c2oc3ncnc(NCCCn4ccnc4)c3c2-c2ccccc2)cc1`, the cytotoxicity is 17.3%. Take `O=C(O)CCC(=O)Nc1ccc(C(=O)OC2CCCCC2)cc1`: the cytotoxicity was -16.9%. For `CCSc1nnc([C@@H]2CCCN2C(=O)OC(C)(C)C)o1`, the cytotoxicity was -8.4%.

For `CCCc1nnc(NC(=O)c2cccc(OC)c2)s1`, the cytotoxicity was -25.2%.

In the case of `O=c1c2c3c(sc2ncn1/N=C/c1ccco1)CCCC3`, the cytotoxicity was 1.1%.

With `Cn1c(NCc2ccccc2)nc2c1c(=O)n(Cc1ccc(Br)cc1)c(=O)n2C`, the cytotoxicity was 21.3%. Under `COc1ccc(-n2c(N)c(C(=O)NCc3ccco3)c3nc4ccccc4nc32)c(OC)c1` stands 5.2%; under `CCn1c(Sc2nc(C)nc3scc(-c4cccs4)c23)n[nH]c1=O`, -16.8%; under `Cc1nonc1NC(=O)CSc1nc2cc(Cl)ccc2c2c1CCCC2`, 36.2%. As for `CCOC(=O)CSC1=C(C#N)C(c2ccccc2C)C2=C(CCCC2=O)N1` (stereo not given), the cytotoxicity was 0.9%. For the compound `COc1ccc(N2CC(C(=O)NC3CC(C)(C)NC(C)(C)C3)CC2=O)cc1` (stereo not given), the cytotoxicity was -5%. `COCc1cc(=O)[nH]c(Nc2nc3ccc(C)cc3o2)n1`: the cytotoxicity is 50.7% (active). Under `O=C(NCC1CCCO1)c1sc(=S)n2c1[nH]c(=O)c1ccc(C(=O)N3CCCCC3)cc12` (stereo not given) stands 5.2%. For the compound `COc1ccc(C(=O)/C=C/Nc2c(C)n(C)n(-c3ccccc3)c2=O)cc1OC`, the cytotoxicity was 20.1%. As for `Cc1ccc(Oc2ccc(NC(=O)c3ccco3)cc2)cc1`, the cytotoxicity is 84.2% (active). Under `COc1cccc2cc(C(=O)Nc3cccnc3N3CCOCC3)c(=O)oc12` stands 7.3%. With `CCn1c(SCC(=O)c2ccccc2)nnc1-c1cc2cc(Br)ccc2o1` the figure was 8%; with `Cc1csc(NC(=O)c2nc3nc(C)cc(C)n3n2)n1`, -16.1%; with `Cc1ccc(C(=O)N2CCCC2)cc1S(=O)(=O)Nc1ccccc1`, -7%. As to `Clc1ccc(OCCn2ccnc2)c(Cl)c1`, the cytotoxicity was -10.5%. Take `CCN(CC)CCNC(=O)c1cc2c(=O)n(C)c3ccccc3c2n1C`: the cytotoxicity is -20%.

Consider `Cc1cc(-c2csc(N)n2)c(C)n1CCc1ccccc1`, for which the cytotoxicity is 99.3% (active). Under `CCOC(=O)c1cnn(-c2ccccc2)c1NC(=O)c1cccs1` stands 0.1%; under `CCc1ccc(-c2nc(CN3CCCC(C(=O)NCCc4ccc(OC)c(OC)c4)C3)c(C)o2)cc1` (stereo not given), 5.5%.

Regarding `N#CC(C(=O)OC1CCCCC1)c1nc2ccccc2nc1N1CCCCC1` (stereo not given), the cytotoxicity was 5.4%.

`CCOC(=O)c1ccc(-n2c(=O)[nH]c3ccccc3c2=O)cc1`: the cytotoxicity was 3%.

Consider `Nc1c(C(=O)NC2CCCC2)c2nc3ccccc3nc2n1N`, for which the cytotoxicity is 10.7%. `CCOC(=O)c1nnn(-c2nonc2N)c1CSc1ccccn1`: the cytotoxicity was -3.2%. Take `O=c1[nH]c(NCCCO)nc2c1C1(CCCC1)Cc1ccccc1-2`: the cytotoxicity is 26.4%. For the compound `CCOc1ccc(C(=O)N2CCN=C2SC)cc1OCC`, the cytotoxicity is -3.5%. Regarding `COc1ccccc1NC(=O)C1=C(C)Nc2nnnn2C1c1ccncc1` (stereo not given), the cytotoxicity is -9.7%. Take `Cc1csc(NC(=O)C2CCN(C(=O)CSc3nnc(C)n3Cc3ccccc3)CC2)n1`: the cytotoxicity was -14%. Regarding `COc1ccc(-c2noc(CCC(N)=O)n2)cc1OC`, the cytotoxicity was 7.2%. As for `Cc1c(C(=O)N2CCCCC2)sc(NC(=O)C2CC2)c1C#N`, the cytotoxicity was 2.5%.

Consider `O=[n+]1cc(-c2ccc(F)cc2)n([O-])c2c1CCC2`, for which the cytotoxicity is -13.4%. In the case of `CCOC(=O)c1ccc(Oc2nc(NC)nc(SC)n2)cc1`, the cytotoxicity was -5.1%. In the case of `CCN1CCN(C(=O)C2CCN(Cc3nc(-c4cccc(Cl)c4)oc3C)CC2)CC1`, the cytotoxicity was 1.9%. With `CN(Cc1ccccc1)C(=O)C1CCN(Cc2ccc(F)cc2)CC1` the figure was 8.6%; with `CC1CCCCC1NC(=O)CN1CCN(Cc2ccccc2Cl)C1=O` (stereo not given), -7.1%. Under `CCCc1nc(NC2CCCCC2)c(C#N)c2c1COC(C)(C)C2` stands -33.6%. For the compound `CCOC(=O)c1cnn2c(C)cc(-c3ccc(F)cc3)nc12`, the cytotoxicity is -18.9%. Turning to `CCc1ccc2[nH]c(=O)c(CN(Cc3ccc4c(c3)OCO4)Cc3nnnn3C3CCCC3)cc2c1`, the cytotoxicity is 54.8% (active). `CCOC(=O)c1c(C)oc2c1c(C(c1cccnc1)N1CCN(C)CC1)c(O)c1ccccc12` (stereo not given): the cytotoxicity was 125% (active).

Turning to `Cn1c(=O)c2c(nc(Oc3ccc4c(c3)OCO4)n2Cc2ccc(Cl)cc2)n(C)c1=O`, the cytotoxicity was 12.9%. For `COCc1nc2ccccc2n1CCOc1ccccc1OC`, the cytotoxicity is -0.4%. Under `CCCOC(=O)c1ccc(-c2c(C)noc2-c2ccc(OC)cc2O)o1` stands 1.5%; under `COc1ccc(CN(Cc2ccccn2)C(=O)CN2C(=O)COc3ccccc32)cc1`, -15.4%. For the compound `CCOc1cc(C(=O)N(C)c2ccccc2)cc(OCC)c1OCC`, the cytotoxicity was 4.9%.

`Cc1ccc(S(=O)(=O)CCC(=O)OCC(=O)Nc2cc(C)on2)cc1`: the cytotoxicity was -22.1%. `Cc1nc(NC(=O)c2csc3ccccc23)sc1C`: the cytotoxicity is 2.8%.

Regarding `CCCCS(=O)(=O)/C=C\C=C/S(=O)(=O)CCCC`, the cytotoxicity is 112% (active). With `CC(=O)OC[C@H]1O[C@@H](n2ccc(=O)[nH]c2=S)C(OC(C)=O)C1OC(C)=O` (stereo not given in full) the figure was 4.5%. In the case of `CCN1CCN(c2c(Cl)cccc2NC(=O)c2ccc(Br)o2)CC1`, the cytotoxicity was 10%. As for `CC1=C(C)C(=O)NC(Nc2nc(C)c3cc(C)cc(C)c3n2)N1` (stereo not given), the cytotoxicity is 90.8% (active).

`O=C(COC(=O)c1cc(S(=O)(=O)N2CCOCC2)ccc1O)NCC1CCCO1` (stereo not given): the cytotoxicity was 55.2% (active). For the compound `CCOC(=O)c1cnc(SCC(=O)Nc2sc(C)c(C)c2C#N)nc1N`, the cytotoxicity is -2.2%. `COc1cccc(-c2nc(NC(C)(C)C)c3ccccc3n2)c1O`: the cytotoxicity was 20.9%.

Consider `CCc1nnc(NC(=O)c2ccc(S(=O)(=O)N(CC)Cc3ccccc3)cc2)o1`, for which the cytotoxicity was 33%. With `CCC(=O)c1ccccc1OCCCN1C(=O)NC(C)(C)C1=O` the figure was 21%. Under `CC(/C(O)=C(\C#N)c1nc2ccccc2n1C)N1C(=O)c2ccccc2C1=O` (stereo not given) stands 0.7%.

Take `Cc1[nH]nc2c1C(c1ccc(F)cc1)C(C#N)=C(N)O2` (stereo not given): the cytotoxicity was -10.6%. Turning to `CCOc1ccc(N2CC(=O)SC2=S)cc1`, the cytotoxicity is -11.8%. Take `CCOc1ccc(NC(=O)N2CCC(n3c(=O)[nH]c4ccccc43)CC2)cc1`: the cytotoxicity was -0.2%.

For the compound `CCN(CCCNC(=O)c1[nH]c(C)c(C(C)=O)c1C)c1ccccc1`, the cytotoxicity was 11.4%. With `Cc1ccc(C)c(S(=O)(=O)NC(CCC(N)=O)C(=O)O)c1` (stereo not given) the figure was 5%. Under `COc1cccc2c1C(=O)c1c(O)c3c(c(O)c1C2=O)C[C@@](O)(C(=O)CO)C[C@@H]3O[C@H]1C[C@H](N)[C@H](O)[C@H](C)O1` stands 98.7% (active). As to `NS(=O)(=O)c1ccc(Nc2nc(-c3ccc(O)cc3)cs2)cc1`, the cytotoxicity is 32.7%. In the case of `CC1(C)NC(=O)N(CC(O)COc2ccccc2C(=O)N2CCCCC2)C1=O` (stereo not given), the cytotoxicity is -30.9%. Under `O=C(CSc1nnc(COc2ccccc2)o1)NCCc1ccccc1` stands -27.9%; under `C=CCn1c(SCC(=O)Nc2cc3oc4ccccc4c3cc2OC)nnc1-c1cnccn1`, 50.9% (active).

With `CC(=O)Nc1nonc1NC(C)=O`, the cytotoxicity is -9.1%.

As for `CSc1ccc(S(=O)(=O)Nc2ccc(N3CCOCC3)c(Cl)c2)cc1`, the cytotoxicity is -2.9%.

In the case of `CC(C)c1ccc(O)c(N)c1`, the cytotoxicity is 8%. Under `COc1ccc(N(Cc2cc3ccccc3[nH]c2=O)C(=O)C2CCCO2)cc1` (stereo not given) stands 14.6%; under `C=CCn1c(SCc2ccccc2C#N)nnc1-c1cc(Br)ccc1O`, 13.1%.

Consider `O=C(CSc1ncc(-c2ccc(F)cc2)[nH]1)Nc1cccc(O)c1`, for which the cytotoxicity was 25.6%. As for `CCOC(=O)c1sc2nc(N3CCCC3)c3c(c2c1N)CC(C)(C)OC3`, the cytotoxicity is -3%. Turning to `COc1ccc2c3c(cccc13)OCC2=O`, the cytotoxicity is 18.6%.

With `O=C(O)COc1ccc(Oc2ccccc2)cc1`, the cytotoxicity is 10.4%.

Regarding `Cc1cc(N2C(=O)C(=O)/C(=C(/O)c3ccc(Cl)cc3)C2c2cccc(Br)c2)no1` (stereo not given), the cytotoxicity is 60.6% (active). For the compound `CS(=O)(=O)N1CCc2cc(S(=O)(=O)Nc3ccc4oc5c(c4c3)CCCC5)ccc21`, the cytotoxicity was 84.6% (active).

Regarding `Cn1cc(/C=N/n2cnc3scc(-c4ccccc4)c3c2=O)c2ccccc21`, the cytotoxicity was 48.5%.

With `O=C(Nc1ccc(F)cc1Cl)c1ccc2c(=O)n3c(nc2c1)CCCCC3`, the cytotoxicity was -3.1%.

In the case of `CCOC(=O)c1sc2nc(NC(=O)C3CC3)sc2c1C`, the cytotoxicity was 4.4%. On to `CCCCOCCCNC(=O)COc1ccccc1`, for which the cytotoxicity is -4%.

`COc1cccc(-c2cc(C(=O)N3CCN(c4ncccn4)CC3)c3ccccc3n2)c1`: the cytotoxicity was 15.2%. Turning to `COc1ccc(-c2coc3c(CN4CCCCC4)c(O)c(CN4CCCCC4)c(O)c3c2=O)cc1`, the cytotoxicity was 54.7% (active). Under `COc1ccccc1NC(=O)c1ccc(-c2ccccc2F)o1` stands -9%; under `CCOC(=O)c1cnc(=O)[nH]c1C`, 1.1%.

As for `CC(C)(C)NS(=O)(=O)c1ccc2nc(NC(=O)Cc3cccs3)sc2c1`, the cytotoxicity is 73.1% (active).

On to `COCCn1c(SCC(=O)Nc2ncc(C)s2)nc2sc3c(c2c1=O)CCC3`, for which the cytotoxicity was 14.3%. Consider `C=CCOc1nc2c(c(=O)n(C)c(=O)n2C)n1Cc1ccc(Cl)cc1Cl`, for which the cytotoxicity is -24.2%.

Turning to `C=CCn1c(COc2cccc3ccc(C)nc23)nnc1SCC(=O)OC`, the cytotoxicity was 6.8%.

The values are drawn from PubChem BioAssay AID431 (Sanford-Burnham Center for Chemical Genomics, 2006).
